In PubChem BioAssay AID1159580 (chemical genetic matrix, 2015):
Values joined by “and” are separate entries in the source; they are usually repeats but may differ in a detail not shown here. Equal values may be shown once. In all, about 5,500 compounds went through this assay and about 2,000 (36%) were called active. Not shown: some 18% with an inconclusive outcome. No stated cut-off is given here; in the data, active means normalized growth mostly below about 0.91 (no sharp cut-off); inconclusive means no clear call, values can overlap the other calls; inactive means mostly above about 0.92. The list shows a part of the results.

Test: chemical genetic growth profiling, strain panel (AID 1159580);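 further: tested at 20 µM; growth read once vehicle control cultures reached saturation at 30 °C; 1 = growth at the plate median or of vehicle wells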
Details: S. cerevisiae deletion strains, growth OD

Measured: normalized growth

COc1cc(C(=O)NCc2ccc(OCCN(C)C)cc2)cc(OC)c1OC
inactive: locus YAL013W, strain DEP1, stronger effect = lower value 1 | locus YAL021C, strain ccr4, stronger effect = lower value 0.993 | locus YAL026C, strain drs2, stronger effect = lower value 0.998 | locus YAL030W, strain snc1, stronger effect = lower value 1 | locus YBL061C, strain skt5, stronger effect = lower value 0.981 | locus YBR009C, strain hhf1, stronger effect = lower value 1 | locus YBR021W, strain FUR4, stronger effect = lower value 1.03 | locus YBR023C, strain chs3, stronger effect = lower value 0.985 | locus YBR171W, strain sec66, stronger effect = lower value 0.999 | locus YBR229C, strain ROT2, stronger effect = lower value 0.951 | locus YBR231C, strain swc5, stronger effect = lower value 0.99 | locus YBR279W, strain paf1, stronger effect = lower value 1 | locus YCL011C, strain gbp2, stronger effect = lower value 1.01 | locus YCL016C, strain dcc1, stronger effect = lower value 0.98 | locus YCL029C, strain bik1, stronger effect = lower value 0.977 | locus YCL061C, strain MRC1, stronger effect = lower value 1 | locus YCL069W, strain vba3, stronger effect = lower value 0.995 | locus YCR088W, strain abp1, stronger effect = lower value 0.99 | locus YDL005C, strain med2, stronger effect = lower value 1.01 | locus YDL035C, strain GPR1, stronger effect = lower value 1.01 | locus YDL040C, strain nat1, stronger effect = lower value 1.02 | locus YDL074C, strain BRE1, stronger effect = lower value 0.951 | locus YDL101C, strain DUN1, stronger effect = lower value 0.973 | locus YDL134C, strain PPH21, stronger effect = lower value 0.996 | locus YDL185W, strain tfp1, stronger effect = lower value 0.979 | locus YDL192W, strain arf1, stronger effect = lower value 0.982 | locus YDR001C, strain nth1, stronger effect = lower value 1 | locus YDR069C, strain doa4, stronger effect = lower value 1 | locus YDR101C, strain arx1, stronger effect = lower value 0.93 | locus YDR137W, strain rgp1, stronger effect = lower value 1.01 | locus YDR150W, strain NUM1, stronger effect = lower value 0.974 | locus YDR159W, strain sac3, stronger effect = lower value 0.953 | locus YDR162C, strain NBP2, stronger effect = lower value 1.01 | locus YDR195W, strain ref2 0.997 | locus YDR297W, strain sur2, stronger effect = lower value 0.981 | locus YDR318W, strain mcm21, stronger effect = lower value 0.992 | locus YDR334W, strain swr1, stronger effect = lower value 0.99 | locus YDR335W, strain msn5, stronger effect = lower value 0.982 | locus YDR388W, stronger effect = lower value 0.988 | locus YDR392W, strain spt3, stronger effect = lower value 0.833 | locus YDR502C, strain sam2, stronger effect = lower value 0.985 | locus YEL003W, strain gim4, stronger effect = lower value 1 | locus YEL037C, strain rad23, stronger effect = lower value 0.988 | locus YEL061C, strain CIN8 (second series), stronger effect = lower value 0.978 | locus YEL061C, strain CIN8, stronger effect = lower value 0.978 | locus YER015W, strain faa2, stronger effect = lower value 0.991 | locus YER016W, strain bim1, stronger effect = lower value 0.994 | locus YER110C, stronger effect = lower value 0.984 | locus YER111C, strain swi4, stronger effect = lower value 0.982 | locus YER155C, strain BEM2 (second series), stronger effect = lower value 0.988 | locus YER155C, strain BEM2, stronger effect = lower value 0.996 | locus YER167W, strain BCK2, stronger effect = lower value 0.997 | locus YFR010W, strain ubp6, stronger effect = lower value 1 | locus YGL078C, strain dbp3, stronger effect = lower value 0.981 | locus YGL086W, strain mad1, stronger effect = lower value 0.966 | locus YGL167C, strain pmr1, stronger effect = lower value 1 | locus YGL173C, strain kem1, stronger effect = lower value 1 | locus YGL227W, strain vid30, stronger effect = lower value 1.01 | locus YGL240W, strain doc1, stronger effect = lower value 0.984 | locus YGL248W, strain PDE1, stronger effect = lower value 0.975 | locus YGL253W, strain hxk2, stronger effect = lower value 0.993 | locus YGR078C, strain PAC10, stronger effect = lower value 0.963 | locus YGR135W, strain pre9, stronger effect = lower value 1.06 | locus YGR229C, strain SMI1, stronger effect = lower value 1.02 | locus YGR252W, strain gcn5, stronger effect = lower value 1.03 | locus YHR013C, strain ard1, stronger effect = lower value 0.949 | locus YHR027C, strain rpn1, stronger effect = lower value 0.979 | locus YHR030C, strain SLT2, stronger effect = lower value 0.985 and 0.966 | locus YHR079C, strain IRE1 (second series), stronger effect = lower value 0.976 | locus YHR079C, strain IRE1, stronger effect = lower value 0.976 | locus YHR094C, strain hxt1, stronger effect = lower value 0.979 | locus YHR129C, strain ARP1, stronger effect = lower value 0.995 | locus YHR142W, strain chs7, stronger effect = lower value 0.982 | locus YHR200W, strain rpn10, stronger effect = lower value 0.983 | locus YIL066C, strain RNR3, stronger effect = lower value 0.963 | locus YIL073C, strain SPO22, stronger effect = lower value 1.04 | locus YIL125W, strain kgd1, stronger effect = lower value 0.976 | locus YIR030C, strain dcg1, stronger effect = lower value 0.989 | locus YJL092W, strain hpr5, stronger effect = lower value 0.997 | locus YJL095W, strain BCK1 (second series), stronger effect = lower value 0.988 | locus YJL095W, strain BCK1, stronger effect = lower value 0.991 and 0.995 | locus YJL115W, strain asf1, stronger effect = lower value 0.993 | locus YJL129C, strain trk1, stronger effect = lower value 0.981 | locus YJL134W, strain LCB3, stronger effect = lower value 0.993 | locus YJL154C, strain vps35, stronger effect = lower value 1.02 | locus YJL164C, strain tpk1, stronger effect = lower value 1 | locus YJL166W, strain qcr8, stronger effect = lower value 0.988 | locus YJL168C, strain set2, stronger effect = lower value 0.979 | locus YJL187C, strain SWE1 (second series), stronger effect = lower value 0.953
